Consider seven compounds from PubChem BioAssay.

Experiment [1] in a line: A549 cell viability effects, profiling panel, calcein-AM fluorescence, 48 h, basal (AID 1162). Further: test concentration not given here. Conditions: higher = more signal.
Experiment [2] in a line: adipocyte viability effects, profiling panel, cell-based, 3T3-L1 adipocytes, calcein-AM fluorescence, 48 h, basal (AID 1163). Further: test concentration not given here. Conditions: 3T3-L1 adipocytes viability, higher = more signal.
The nature of experiment [3]: HepG2 cell viability effects, profiling panel, calcein-AM fluorescence, 48 h, basal (AID 1164). Further: test concentration not given here. As to conditions: higher = more signal.
Experiment [4] in a line: MM1S cell viability effects, profiling panel, calcein-AM fluorescence, 48 h, basal (AID 1165).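 Further: viability of MM1S multiple myeloma cells under basal unstimulated conditions; test concentration not given here.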 Conditions: higher = more signal.
Experiment [5] is described as follows: basal RPMI8226 viability, no added stimulus, profiling panel, cell-based, calcein-AM fluorescence, 48 h, PK04 Diversity Set (AID 1166).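 Further: cells grown under basal conditions without added stimulus; test concentration not given here.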 Conditions: RPMI8226 myeloma viability, higher = more signal.
Experiment [6] is described as follows: basal HepG2 mitochondrial membrane potential changes, profiling panel, cell-based, JC-1 fluorescence, 24 h, 100 nL compound (AID 1167). Further: test concentration not given here. Conditions: higher = more signal.
Experiment [7] can be described thus: basal 3T3-L1 adipocyte mitochondrial potential changes, profiling panel, cell-based, JC-1 fluorescence, 3T3-L1 adipocytes, 24 h, 100 nL compound (AID 1168). Further: test concentration not given here. As to conditions: JC-1 mitochondrial fluorescence, higher = more signal, called active from +8 up or from −8 down.
The nature of experiment [8]: basal RPMI8226 mitochondrial membrane potential changes, profiling panel, cell-based, JC-1 fluorescence, 24 h, 100 nL compound (AID 1169). Further: test concentration not given here. As to conditions: RPMI8226 myeloma, JC-1 mitochondrial potential fluorescence, higher = more signal.
Experiment [9] is described as follows: basal MM1S mitochondrial membrane potential changes, profiling panel, cell-based, JC-1 fluorescence, 24 h, 100 nL compound (AID 1170). Further: test concentration not given here. As to conditions: higher = more signal.
Experiment [10] can be described thus: A549 lung cancer cell viability effects, profiling panel, resazurin fluorescence, 24 h, PK04 Diversity Set (AID 1171). Further: test concentration not given here. As to conditions: higher = more signal, called active from +8 up or from −8 down.
Experiment [11] is described as follows: HepG2 liver cancer cell viability effects, profiling panel, resazurin fluorescence, 24 h, PK04 Diversity Set (AID 1172). Further: test concentration not given here. As to conditions: higher = more signal. (The colour change of resazurin is a common sign of viable cells or microbes.)
Experiment [12] in a line: basal S. cerevisiae growth modulation, no modifier, primary screen, OD600, strain BY4716, 24 h, basal condition (AID 1173). As to conditions: OD600, 24 h, higher = more signal, called active from +8 up or from −8 down.
Experiment [13] in a line: MM1S myeloma cell viability, profiling panel, resazurin fluorescence, basal, 24 h, PK04 Diversity Set (AID 1174). Further: test concentration not given here. Conditions: higher = more signal, called active from +8 up or from −8 down.
Experiment [14] concerns the target Dihydroorotate dehydrogenase (quinone), mitochondrial (Plasmodium falciparum (isolate 3D7)) (UniProt Q08210). Briefly: PfDHODH enzyme inhibitors, primary screen, biochemical, C-terminal His tag, absorbance 600 nm (AID 1175).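 Further: recombinant parasite enzyme with a five histidine tag at its C terminus; test concentration not given here.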 As to conditions: DCIP absorbance 600 nm, higher = more signal, called active from +8 up or from −8 down.
The nature of experiment [15]: P. aeruginosa biofilm formation inhibitors, primary screen, strain PAO1, LB-PBS medium, absorbance 600 nm (AID 1176). Further: test concentration not given here. As to conditions: P. aeruginosa PAO1 growth/biofilm, A600, 12 h; higher = more signal.
A short description of experiment [16]: S. cerevisiae RM11-1a growth modifiers, primary screen, strain RM11-1a, OD600, basal, 24 h (AID 1177).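 Further: cultures grown under basal conditions with no added stressor; test concentration not given here.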 Conditions: OD600, 24 h, higher = more signal, called active from +8 up or from −8 down.
The nature of experiment [17]: E. coli acrAB mutant growth effects, primary screen, E. coli filamentation inducers, strain DRC39, OD650, 24 h (AID 1178).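 Further: growth measured as culture turbidity by optical density at 650 nm; test concentration not given here.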 Conditions: higher = more signal, called active from +8 up or from −8 down.
Experiment [18] is described as follows: E. coli acrAB mutant growth effects, primary screen, E. coli filamentation inducers, strain DRC39, OD650, 48 h (AID 1179).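 Further: screen aims at cell division blockers that make cells filament.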 Conditions: E. coli DRC39 delta-acrAB growth, higher = more signal, called active from +8 up or from −8 down.
A short description of experiment [19]: RPMI8226 myeloma cell viability, profiling panel, resazurin fluorescence, basal, 24 h, PK04 Diversity Set (AID 1180).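 Further: RPMI8826 multiple myeloma cell line at 5000 cells per well; test concentration not given here.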 Conditions: higher = more signal.
In experiment [20] the target is E3 ubiquitin-protein ligase XIAP (Homo sapiens) (UniProt P98170). Description: XIAP binders, primary screen, biophysical, small-molecule microarray, fluorescence 635 nm (AID 1181).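 Further: score merges 667 nm emission and signal to noise over triplicate slides.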 Conditions: small-molecule microarray binding, higher = more signal.

Each structure is given as a SMILES string. The source made the active and inactive calls. Unless noted, how the calls were made is not given here.

Chain of Dihydroorotate dehydrogenase (quinone), mitochondrial (Plasmodium falciparum (isolate 3D7)) (Q08210 whole entry, looked up): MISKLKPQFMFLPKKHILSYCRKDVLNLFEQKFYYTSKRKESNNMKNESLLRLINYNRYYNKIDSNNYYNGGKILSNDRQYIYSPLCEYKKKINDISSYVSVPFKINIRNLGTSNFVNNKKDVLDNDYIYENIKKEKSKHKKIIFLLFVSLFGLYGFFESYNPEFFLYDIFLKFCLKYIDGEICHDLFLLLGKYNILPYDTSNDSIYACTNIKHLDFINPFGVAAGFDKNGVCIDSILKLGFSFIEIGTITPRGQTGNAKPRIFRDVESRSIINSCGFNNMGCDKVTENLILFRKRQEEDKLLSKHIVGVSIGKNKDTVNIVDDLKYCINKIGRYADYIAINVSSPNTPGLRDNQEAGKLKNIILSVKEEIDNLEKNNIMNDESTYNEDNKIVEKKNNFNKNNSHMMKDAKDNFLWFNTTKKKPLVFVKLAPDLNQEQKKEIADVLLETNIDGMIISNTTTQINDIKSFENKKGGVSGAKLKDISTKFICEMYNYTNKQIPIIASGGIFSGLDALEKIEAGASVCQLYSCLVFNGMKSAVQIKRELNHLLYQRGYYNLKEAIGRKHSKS
Chain of E3 ubiquitin-protein ligase XIAP (Homo sapiens) (P98170 whole entry, looked up): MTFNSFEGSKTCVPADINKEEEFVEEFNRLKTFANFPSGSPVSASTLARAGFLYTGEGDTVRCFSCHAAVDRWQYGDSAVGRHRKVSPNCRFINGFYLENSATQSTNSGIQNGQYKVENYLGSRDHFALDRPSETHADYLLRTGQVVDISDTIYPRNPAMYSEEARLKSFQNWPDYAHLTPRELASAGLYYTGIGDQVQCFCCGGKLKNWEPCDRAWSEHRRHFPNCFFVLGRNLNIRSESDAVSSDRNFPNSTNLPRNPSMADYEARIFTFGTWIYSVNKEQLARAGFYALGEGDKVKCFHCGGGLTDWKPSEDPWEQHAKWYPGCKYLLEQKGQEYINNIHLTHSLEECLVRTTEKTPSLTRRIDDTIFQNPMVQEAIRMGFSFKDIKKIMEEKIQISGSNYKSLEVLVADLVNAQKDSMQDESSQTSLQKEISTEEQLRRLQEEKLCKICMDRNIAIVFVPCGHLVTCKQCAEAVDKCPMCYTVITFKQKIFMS

As to `C=CCC(OC(C)=O)[C@@H]1[C@@H](N(Cc2cc3ccccc3o2)C(=O)Cc2ccc(F)cc2)c2cc(OCCCO)ccc2N1C(=O)c1ccc2ccccc2n1` (stereo not given in full), the z-score in [1] is -0.153; in [2] it was 1.2; in experiment [3], 1.09; in experiment [4], 0.466; in [5], -0.553; in experiment [6] it was 1.72. For the same compound, the z-score in experiment [7] was -0.528 (inactive); in experiment [8], -0.131; in experiment [9], 0.288; in [10], 0.642 (inactive); in experiment [11], 0.182; in experiment [12], -0.44 (inactive). Also, the z-score in [13] is 0.74 (inactive); in experiment [15], 0.243 (inactive); in [16] it was -0.176 (inactive); in experiment [17], 0.106 (inactive); in experiment [18], 0.155 (inactive); in experiment [19] it was 0.708. For the same compound, the composite z-score in [14] was -0.235 (inactive); in experiment [20], -0.217.
Turning to `COCC(=C=CC[C@H](O)c1ccc(OCCO)cc1)C[C@H](O)COCc1ccccc1`, the z-score is 0.542 in experiment [1]; 1.24 in [2]; 0.115 in experiment [3]; -0.26 in experiment [4]; 0.249 in [5]; 1.07 in experiment [6]. Further, the z-score is -0.801 (inactive) in experiment [7]; -0.245 in experiment [8]; -0.748 in experiment [9]; 0.925 (inactive) in experiment [10]; 0.993 in experiment [11]; -1.49 (inactive) in experiment [12]. For the same compound, the z-score in experiment [13] was 1.18 (inactive); in experiment [15], 0.33 (inactive); in experiment [16], -1.3 (inactive); in experiment [17], 0.979 (inactive); in experiment [18] it was 0.921 (inactive); in experiment [19], 1.51. Further, the composite z-score was -0.95 (inactive) in experiment [14] and -0.0238 in [20].
`COc1ccc(C(O)C2C=CC3C(=O)N(C)C(=O)C3N2N2CCCCC2)cc1` (stereo not given): the z-score in [1] was -0.972; in experiment [2] it was 0.0526; in experiment [3], 0.133; in experiment [4], -0.207; in [5] it was -0.0882; in experiment [6] it was -0.49. The z-score in experiment [7] is 0.0216 (inactive); in experiment [8], -0.176; in experiment [9], 0.188; in experiment [10], 0.014 (inactive); in experiment [11], -0.197; in experiment [12] it was 0.381 (inactive). The z-score in experiment [13] was -0.8 (inactive); in [15] it was 0.49 (inactive); in experiment [16], -0.378 (inactive); in experiment [17], -0.584 (inactive); in [18] it was -0.858 (inactive); in experiment [19], -0.267. For the same compound, the composite z-score in experiment [14] is 0.0624 (inactive); in experiment [20], 0.0728.
In the case of `O=C1c2ccccc2[C@](Cc2ccccc2I)(C(=O)NCCN2CCOCC2)[C@H](c2ccc(CO)cc2)N1Cc1ccccc1`, the z-score in experiment [1] is -0.0426; in [2], 0.193; in experiment [3] it was 1.14; in experiment [4], 0.211; in experiment [5] it was -0.347; in experiment [6] it was 0.642. Further, the z-score in [7] is 0.421 (inactive); in [8], 0.231; in [9] it was -0.462; in [10], 0.0188 (inactive); in experiment [11] it was -0.462; in experiment [12], -0.915 (inactive). For the same compound, the z-score in [13] was 0.068 (inactive); in [15], 0.186 (inactive); in experiment [16], 0.233 (inactive); in experiment [17] it was -0.256 (inactive); in [18] it was -0.0438 (inactive); in experiment [19], -0.713. The composite z-score was 0.215 (inactive) in experiment [14] and 0.0904 in experiment [20].
Regarding `O=C1O[C@H](c2ccccc2)[C@H](c2ccccc2)N2[C@H]1[C@@H](C(=O)O)[C@]1(C(=O)Nc3ccccc31)[C@H]2c1ccc(O)cc1`, the z-score in [1] was 0.29; in experiment [2] it was -0.268; in [3], -0.733; in experiment [4] it was 0.0137; in [5] it was 0.605; in experiment [6], -1.33. The z-score was -1.43 (inactive) in experiment [7]; 0.73 in [8]; 0.0818 in experiment [9]; 0.769 (inactive) in experiment [10]; -0.401 in [11]; 0.671 (inactive) in experiment [12]. The z-score was 0.186 (inactive) in [13]; 1.53 (inactive) in experiment [15]; 0.473 (inactive) in experiment [16]; 0.293 (inactive) in experiment [17]; -0.221 (inactive) in [18]; 0.494 in [19]. The composite z-score is -1.66 (inactive) in experiment [14] and -0.237 in experiment [20].
Take `CO[C@H]1O[C@H](CO)[C@@H](OC(=O)Nc2ccccc2-c2ccccc2)[C@H](OC(=O)Nc2ccc3c(c2)OCO3)[C@@H]1OC(=O)Nc1ccc2c(c1)OCO2`: the z-score is 0.105 in [1]; -1.46 in experiment [2]; -1.05 in [3]; -1.49 in experiment [4]; -1.84 in experiment [5]; -0.467 in experiment [6]. In addition, the z-score was 1.34 (inactive) in experiment [7]; -0.363 in [8]; -0.263 in [9]; -1.77 (inactive) in experiment [10]; -1.18 in experiment [11]; 1.03 (inactive) in experiment [12]. The z-score in experiment [13] is -1.38 (inactive); in [15] it was 1.86 (inactive); in experiment [16] it was 2.9 (inactive); in [17] it was 0.999 (inactive); in experiment [18] it was -0.124 (inactive); in experiment [19] it was -1.12. The figures for the composite z-score in experiment [14] and in [20] were -0.289 (inactive) and 0.227, respectively.
For `COc1cc2c(cc1OC)CN(C(=O)[C@H]1[C@@H]3C(=O)O[C@@H](c4ccccc4)[C@@H](c4ccccc4)N3[C@@H](c3ccc(OCCO)cc3)[C@]13C(=O)Nc1ccc(C#CC4(O)CCCCCC4)cc13)CC2`, the z-score is 0.943 in [1]; 0.0483 in experiment [2]; 1.17 in experiment [3]; 0.217 in experiment [4]; 0.0846 in experiment [5]; -0.871 in experiment [6]. Moreover, the z-score was 0.568 (inactive) in experiment [7]; -0.338 in experiment [8]; -0.852 in [9]; -0.354 (inactive) in experiment [10]; 0.0686 in [11]; 1.19 (inactive) in experiment [12]. Moreover, the z-score in [13] is 0.122 (inactive); in experiment [15], 2.91 (inactive); in experiment [16], 3.28 (inactive); in experiment [17] it was 0.457 (inactive); in experiment [18] it was 1.25 (inactive); in experiment [19], 0.378. Also, the composite z-score in [14] is -0.143 (inactive); in experiment [20] it was -0.0011.
